Assay outcomes from PubChem.
This is a sample that favours compounds with a hit; in the whole collection about 3.9% have one here.
PLK1 PBD inh – blocks phosphopeptide binding to human PLK1 polo-box domain; Plk1 PBD binding of FITC phosphopeptide, fluorescence polarization; AID 720504; 360,000 tested, 2.8% active; Potency, µM, actives largely listed as inhibitors; P53350; also: series mostly up to about 57 µM; nearly all actives have a fitted effect of over 65% in size
VDR inh – inhibitors of human vitamin D receptor; P11473; VDR-SRC2-3 peptide fluorescence polarization, 2 h; Potency, µM, actives largely listed as inhibitors; 400,000 tested, 0.93% active; AID 504847
Target sequence (P11473 whole entry, looked up): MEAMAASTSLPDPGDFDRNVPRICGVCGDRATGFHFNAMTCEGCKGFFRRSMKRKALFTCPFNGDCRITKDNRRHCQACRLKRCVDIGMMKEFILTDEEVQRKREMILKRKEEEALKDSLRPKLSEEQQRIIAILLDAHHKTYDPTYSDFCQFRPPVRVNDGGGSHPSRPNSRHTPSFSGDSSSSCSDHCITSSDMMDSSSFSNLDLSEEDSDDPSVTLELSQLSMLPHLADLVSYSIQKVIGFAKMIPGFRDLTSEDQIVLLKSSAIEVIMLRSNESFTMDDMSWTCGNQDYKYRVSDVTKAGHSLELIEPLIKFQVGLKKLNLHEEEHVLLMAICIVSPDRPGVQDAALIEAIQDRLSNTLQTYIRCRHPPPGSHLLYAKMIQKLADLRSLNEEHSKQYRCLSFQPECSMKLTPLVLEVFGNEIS
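VDR–SRC2-3 interaction, FP format. Cmpds 23 nl via pintool, brief spin, 2 h ambient incubation.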
BRCA1 expr up – activators of BRCA1 expression | 380,000 tested, 1.1% active | Potency, µM (series often up to 46.1 µM), most hits filed as activators | MCF7-BRCA1-FFLuc reporter, luminescence, 48 h; response scale: scaled: vehicle 0%, 10 µM genistein 100%; also: nearly all actives have a fitted effect of over 80% in size
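First, MCF7-BRCA1-FFLuc cells (2000/well) attach for 2 h; next, compounds are pin-added and incubated 48 h at 37 °C; finally, luciferase reagent is added and luminescence read after 15 min.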
Tb PFK inh – blocks T. brucei phosphofructokinase; AID 485367; Potency, µM (doses to about 57.5 µM), usual class: inhibitors; T. brucei PFK, ADP-Glo luminescence; O15648; 330,000 tested, 0.17% active; also: nearly all actives have a fitted effect of over 60% in size
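1.25 nM PFK with 0.5 mM F6P and 0.1 mM ATP in 0.1 M TEA pH 8.0, 5 mM MgCl2, incubated 45 min at room temperature; ADP measured by ADP-Glo luminescence; compounds titrated up to 57 uM.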
Each line names hits and unclear results; the compound was inactive in the other large screens. Calls follow the shape of the dose curve; as a rule, active = well fitted curve in the direction sought with a large enough effect; inconclusive = small, poorly fitted or top-dose-only effect, or another doubt; inactive = no such curve, though single readings can be large; an effect the other way counts as inactive or inconclusive.

CC(NC(=O)C(=O)N1CCOCC1)C(c1cccs1)N1CCN(c2ccccc2)CC1 (centres undefined)	PLK1 PBD inh 21µM
N#CC1=C2Nc3ccccc3N2C(=O)NC1(c1ccccc1)C(F)(F)F (centres undefined)	PLK1 PBD inh 23.8µM
CCOc1ccc(N=C2NC(=O)S/C2=C\c2ccc(N(C)C)cc2)cc1	BRCA1 expr up 3.16µM
CCSC1=NC2(CCN(C(=O)NC3CCCCC3)CC2)N=C1c1ccc(C)c(C)c1	none (no result: PLK1 PBD inh, BRCA1 expr up, Tb PFK inh)
O=C(O)/C=C/c1coc2ccccc2c1=O	none
COc1cc(C(=O)O/N=C2\C=CC(=O)C(C)=C2)cc(OC)c1OC	PLK1 PBD inh 21.2µM, VDR inh inconclusive
O=C1CCc2cccc(O)c2N1	none (no result: Tb PFK inh)
COc1ccc(CNc2ncnc3ccc(-c4ccccc4OC)cc23)c(OC)c1	none (no result: PLK1 PBD inh, BRCA1 expr up, Tb PFK inh)
COc1ccc2cc1Oc1ccc(cc1)CC1c3cc(c(OC)cc3CCN1C)Oc1c(OC)c(OC)c(OC)c3c1C(C2)N(C)CC3 (centres undefined)	VDR inh 44.7µM (no result: PLK1 PBD inh, BRCA1 expr up, Tb PFK inh)
CC1=C(c2ccc(C(C)C)cc2)S(=O)(=O)N=C1N1CCN(C(=O)c2ccco2)CC1	PLK1 PBD inh 26.7µM, VDR inh inconclusive
NNC(=O)c1ccc(-c2ccccc2F)cc1	none
O=c1c(-c2ccc(F)cc2)nc2cnc(N3CCOCC3)nc2n1C[C@H]1CCCO1	none (no result: PLK1 PBD inh, BRCA1 expr up, Tb PFK inh)
Cc1ccc([C@@H]2CC=C(C(=O)O)[C@H](c3ccc(Br)cc3)N2S(=O)(=O)c2ccccc2C)cc1	PLK1 PBD inh 26.7µM, VDR inh inconclusive
O=C(CCc1ccccc1)NCCc1csc(-c2cccc(F)c2)n1	none (no result: PLK1 PBD inh, BRCA1 expr up, Tb PFK inh)
COc1ccc(OC)c(C2CC(=O)N3CN(c4ccc(C)c(Cl)c4)CSC3=C2C#N)c1 (centres undefined)	PLK1 PBD inh inconclusive, VDR inh 15.8µM
COC(=O)CSC1=C(C#N)C(c2ccc(Cl)cc2)C(C(=O)OC)C(=O)N1 (centres undefined)	PLK1 PBD inh 26.7µM
Cc1cc(C)c(NC(=O)CN(C)CC(=O)Nc2cccc(S(=O)(=O)N(C)c3ccccc3)c2)c(C)c1	none
N#Cc1ccc2c(c1)nnn2-c1ccccc1	none (no result: Tb PFK inh)
CCOC(=O)c1sc(=S)n(-c2ccccc2Cl)c1C	none
N#Cc1cccc(NC(=O)N2CCCC3(CCN(C(=O)c4ccco4)CC3)C2)c1	none (no result: PLK1 PBD inh, BRCA1 expr up, Tb PFK inh)
CN(C(=O)CN1C(=O)S/C(=C\c2ccc(F)cc2)C1=O)C1CCS(=O)(=O)C1 (centres undefined)	none
COc1ccc(C=NNC(=O)CCCCC(=O)NN=Cc2ccc(OC)cc2)cc1	none (no result: Tb PFK inh)
COc1ccc(C(=S)N(C)C)cc1OC	PLK1 PBD inh 18.9µM, VDR inh inconclusive
CCOc1ncccc1C(=O)Nc1cc(S(=O)(=O)N2CCOCC2)ccc1OCC(F)(F)F	none
COc1cc(NC(=O)c2cc([N+](=O)[O-])ccc2NC(=O)CNCc2ccccn2)cc(OC)c1	none
COc1cccc(C2Nc3ccccc3-c3nnc(SCc4ccccc4)nc3O2)c1OC (centres undefined)	none (no result: PLK1 PBD inh, BRCA1 expr up, Tb PFK inh)
Cc1ccc(C)c(NCCCCCCCC(=O)O)c1	none (no result: VDR inh, Tb PFK inh)
COC(=O)CN1C(=O)S/C(=C/c2cc(C)n(C)c2C)C1=O	BRCA1 expr up 12.6µM
COC(C)(C)[C@@H](O)COc1c2ccoc2cc2oc(=O)ccc12	none
CC(=O)N1c2c(cc(Br)cc2S(=O)(=O)N2CCN(C(=O)c3ccco3)CC2)CC1C (centres undefined)	PLK1 PBD inh 4.74µM, VDR inh inconclusive
CC[C@H](C)[C@@H](NC(=O)O[C@H]1C(=O)c2ccc(OC)cc2O[C@@H]1c1ccc2c(c1)OCO2)C(=O)OC	none (no result: PLK1 PBD inh, BRCA1 expr up, Tb PFK inh)
CC(C)Cn1nc(NS(=O)(=O)c2ccccc2)c2cc3ccccc3nc21	none
Cc1cc(C)cc(Nc2ncnc3nc[nH]c23)c1	none
COc1ccc(NC(=O)c2cccc3c(=O)c4c([nH]c23)CCCC4)cc1	none (no result: PLK1 PBD inh, BRCA1 expr up, Tb PFK inh)
c1ccc(-n2ncc3c(NC4CCCC4)ncnc32)cc1	none (no result: PLK1 PBD inh, BRCA1 expr up, Tb PFK inh)
O=c1oc2ccccc2cc1-c1nc2c(s1)CCc1ccccc1-2	PLK1 PBD inh 15µM
Cc1cc2ccccc2nc1SCC(=O)NC1CCCC1	PLK1 PBD inh 23.8µM, VDR inh inconclusive
CC(NC(=O)Cc1ccccc1F)c1ccc(F)cc1 (centres undefined)	PLK1 PBD inh 23.8µM
Cc1cccn2c(=O)c(/C=C(\C#N)C(=O)NC3CCS(=O)(=O)C3)c(Oc3ccccc3Cl)nc12 (centres undefined)	VDR inh 17.8µM
CC(C)C(=O)N(c1ccc2oc(=O)sc2c1)S(=O)(=O)c1cccs1	VDR inh 44.7µM
COCC(C)NC(=O)CCS(=O)(=O)c1nc(-c2ccc(OC)cc2)cc(C(F)(F)F)n1 (centres undefined)	PLK1 PBD inh inconclusive, VDR inh 79.4µM
CCCCCCCCNCCS(=O)(=O)NCc1ccccc1	none (no result: Tb PFK inh)
COc1cc(Cl)c(C)cc1NC(=O)c1cc2c(=O)oc3ccccc3c2s1	VDR inh inconclusive (no result: PLK1 PBD inh, Tb PFK inh)
CCOc1ccc(C(=O)C(CN2CCOCC2)c2ccccc2)cc1 (centres undefined)	VDR inh inconclusive
Oc1c(Cl)cc(Cl)cc1/C=N/c1nccs1	PLK1 PBD inh 33.6µM, VDR inh 79.4µM
CCOC(=O)C(NC(=O)c1cccc(Cl)c1)(Nc1sc2c(c1C(N)=O)CCC2)C(F)(F)F (centres undefined)	PLK1 PBD inh 26.7µM
Cn1c(=O)c2c(SCC(=O)NCc3ccco3)nc(-c3ccccc3F)nc2n(C)c1=O	none (no result: PLK1 PBD inh, BRCA1 expr up, Tb PFK inh)
CCN(C(=O)CN1C(=O)S/C(=C\c2ccc(F)cc2)C1=O)C1CCS(=O)(=O)C1 (centres undefined)	PLK1 PBD inh 30µM
COc1ccc(Cc2nnc(NC(=O)Nc3ccccc3OC)s2)cc1	none
CC(=O)C1=C(O)C(=O)N(c2ccccn2)C1c1ccccc1[N+](=O)[O-] (centres undefined)	PLK1 PBD inh 3.4µM, VDR inh inconclusive
CC(C)(C)NC(=O)Cn1c(SCC(N)=O)nc2ccccc21	PLK1 PBD inh 15µM, VDR inh inconclusive
O=C(COC(=O)CCC(=O)c1cccs1)Nc1ccc(F)c(F)c1F	none
O=C(NCc1ccccc1)c1cc2ccc(O)cc2oc1=O	PLK1 PBD inh 19µM, VDR inh inconclusive, BRCA1 expr up inconclusive
COc1cccc(CNC(=O)CCS(=O)(=O)c2ccc3c(c2)CC(C)N3C(=O)C2CC2)c1 (centres undefined)	PLK1 PBD inh 21µM
